High-throughput results deposited in PubChem by National Center for Advancing Translational Sciences (NCATS).
Coupling enz: inhibits coupling enzyme system, counter-screen for aldolase hits; coupling enzyme system counterscreen, AmpLite Red fluorescence; activity change, negative = inhibition, % at 58.2 µM, hits read low; 290,000 tested, 0.67% active; AID 2472; in the data active = activity change below about -30%
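Counterscreen lacking aldolase: glyceraldehyde-3-phosphate coupling-enzyme reagent preincubated 10 min at RT with compound (at 57.5 uM final), then substrate/coupling system with AmpLite Red added; fluorescence read at 525/598 nm after 20 min RT.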
Tau fibril ThT: blocks human tau fibril formation measured by thioflavin T. recombinant tau K18 P301L, heparin-induced fibrillization, ThT fluorescence. Potency, µM (titrated, usually from 57.4 µM), for the others: top-dose activity, negative = inhibition, actives largely listed as inhibitors. P10636. 270,000 tested, 2.1% active; also: potency is read from the fitted curve at half-maximal effect; nearly all actives have a fitted effect of over 55% in size
Target sequence (P10636 561-689 P618L limits assumed): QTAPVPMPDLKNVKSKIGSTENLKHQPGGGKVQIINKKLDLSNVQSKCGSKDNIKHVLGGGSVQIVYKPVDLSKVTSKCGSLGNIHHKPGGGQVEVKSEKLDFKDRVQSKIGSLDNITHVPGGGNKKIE
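Heparin-induced fibrillization of the P301L-mutant K18 repeat-domain fragment of human tau was followed by ThT binding in quantitative high-throughput format.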
Tau FP inhib: blocks human tau fibril formation measured by polarization; P10636; Potency, µM (top dose mostly 57.7 µM), for the others: at the top dose activity, negative = inhibition, hits mostly inhibitors; 280,000 tested, 0.39% active; K18 P301L tau heparin fibrillization, Alexa594 FP, 6 h; also: potency is read from the fitted curve at half-maximal effect; nearly all actives have a fitted effect of over 55% in size
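Recombinant K18 P301L […], labeled with Alexa 594 at 0.24 uM over 15 uM unlabeled; heparin inducer 20 uM final; 37 C, 6 hr; FP endpoint.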
Tau fluor cs: counter-screen for tau fibril formation inhibitors; AID 1463; 280,000 tested, 0.93% active; Potency, µM (doses to about 57.7 µM), inactives show at the highest dose activity change, negative = decrease; tau K18 P301L Alexa594 fluorescence, heparin fibrillization; also: potency is read from the fitted curve at half-maximal effect; nearly all actives have a fitted effect of over 55% in size
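Human tau K18 P301L (15 uM unlabeled, 0.24 uM Alexa 594-labeled) in 100 mM sodium acetate pH 7 with 20 uM heparin, 6 hr at 37 C. ThT 30 uM added, 1 hr ambient; Alexa 594 FP and total fluorescence read at 555/632 nm.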
G9a inh: G9a (human) methyltransferase inhibition; Q96KQ7; G9a H3K9 monomethylation, AlphaScreen, 2 h; Potency, µM (top dose mostly 102 µM), for inactives: top-dose activity, negative = inhibition, most hits filed as inhibitors; 350,000 tested, 8.8% active; also: potency is read from the fitted curve at half-maximal effect; nearly all actives have a fitted effect of over 75% in size
Target sequence (Q96KQ7 913-1193 limits assumed): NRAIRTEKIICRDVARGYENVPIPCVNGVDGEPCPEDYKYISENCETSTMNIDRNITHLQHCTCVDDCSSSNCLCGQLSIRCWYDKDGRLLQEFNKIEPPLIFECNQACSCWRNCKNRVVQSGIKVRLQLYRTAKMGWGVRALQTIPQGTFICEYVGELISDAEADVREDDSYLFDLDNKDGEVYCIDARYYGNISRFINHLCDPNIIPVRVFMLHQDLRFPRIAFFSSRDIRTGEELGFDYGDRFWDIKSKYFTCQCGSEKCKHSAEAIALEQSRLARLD
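Quantitative HTS format: methyltransferase activity on a biotin-tagged H3K9 peptide is measured by AlphaScreen, using a rabbit anti-monomethyl-H3K9 antibody with streptavidin donor and anti-IgG acceptor beads. Final levels are 20 nM enzyme, 500 nM peptide, 20 uM SAM; 2 h RT.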
Sfp PPTase inh: Sfp phosphopantetheinyl transferase inhibition; Potency, µM, for the others: largest response in the series, negative = inhibition, most hits filed as inhibitors; Biochemical Sfp PPTase activity, qHTS; 310,000 tested, 3.5% active;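 also: the enzyme is Sfp with the accession as filed and its product quenches rhodamine fluorescence; potency is read from the fitted curve at half-maximal effect; 0% = enzyme reaction without inhibitor and -100% = no enzyme wells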
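After 15 min at room temperature with compound, 15 nM Sfp received 5 uM rhodamine-CoA plus 12.5 uM BHQ-2-ybbR (50 mM Hepes pH 7.6, 10 mM MgCl2). Rate came from the fluorescence difference over 30 min, ex 525/em 598 nm.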
The depositor's hits bear a star; ? = inconclusive; . = not tested or not shown; ! = repeats disagree; [ ] = remark or other dose. A selection: hits, their analogues and other compounds. The true share with any hit is near 11%. Unless noted, calls follow the shape of the dose curve; as a rule, active = well fitted curve in the direction sought with a large enough effect; inconclusive = small, poorly fitted or top-dose-only effect, or another doubt; inactive = no such curve, though single readings can be large; an effect the other way counts as inactive or inconclusive. Unless noted, % is scaled to controls: 0 for no effect and ±100 for the full control effect.

SMILES	Coupling enz	Tau fibril ThT	Tau FP inhib	Tau fluor cs	G9a inh	Sfp PPTase inh
CC(=O)Nc1ccc(N2CCCC(C)C2)c([N+](=O)[O-])c1 (stereo not given)	-1	?	6%	-18%	?	15%
Cc1ccc(OCCC(=O)OCC(=O)c2c(N)n(C)c(=O)n(C)c2=O)cc1	.	.	.	.	-2%[0.501 µM]	.
CCOc1cccc(C2C(C(=O)c3ccco3)=C(O)C(=O)N2Cc2ccncc2)c1 (stereo not given)	2	-8%	-15%	1%	35µM*	-23%
CC(=O)N1c2ccccc2CC1C(=O)NCc1cccc(Cl)c1 (stereo not given)	.	1%	-2%	-2%	3%[59 µM]	.
O=c1c(/C=N/OCc2ccc(Cl)cc2Cl)c[nH]n1-c1cccc(Cl)n1	8	?	10%	-15%	3%	2%
Cc1cccc(CCNC(=O)CN(c2ccc(C(C)C)cc2)S(=O)(=O)c2c(C)nn(C)c2C)c1	.	-2%	0%	2%	-38%[59 µM]	.
COc1cccc(-c2nc(SCC(=O)NCC3CCCO3)c(-c3ccc(F)cc3)[nH]2)c1 (stereo not given)	.	-13%	16%	?	?	.
CC(=O)Nc1cccc(/C(C)=N/NS(=O)(=O)c2ccccc2)c1	2	-8%	-2%	1%	-44%	13%
O=C(COC(=O)[C@@H]1CCCN1S(=O)(=O)c1ccccc1F)c1ccccc1	0	2%	-1%	-8%	0%	8%
COC(=O)C1=C(C)N(Cc2ccccc2)C(=NCC2CC2)N[C@H]1c1ccc(Br)cc1	-1	.	.	.	.	56µM*
Cc1ccccc1-n1c(C)nnc1SCc1cc(=O)oc2ccc3ccccc3c12	2	-8%	-11%	-3%	?	79µM*
COc1ccc(OCCCC(=O)Nc2nc(-c3ccccn3)cs2)cc1	-3	?	-12%	-18%	?	40µM*
CCCCN(C)C/C(O)=C(\C#N)c1nc(-c2ccccc2)cs1	-8	-21%	6%	-20%	40µM*	-23%
OC(CNCCC1C=Nc2ccccc21)Cn1c2ccc(Cl)cc2c2cc(Cl)ccc21 (stereo not given)	-4	?	?	3.2µM*[quencher]	?	11µM*
COc1cccc(C(=O)C[n+]2ccccc2/C=N/O)c1	1	?	-11%	-15%	50µM*	-3%
CCCCNC(=O)CN1CCN(Cc2ccc3cc(OC)ccc3c2)CC1	-1	.	.	.	45µM*	79µM*
CC/C(C)=N/Nc1nc(-c2cc3cccc(OC)c3oc2=O)cs1	1	18µM*	-5%	?	.	-28%
Cc1[nH]c(C)c(S(=O)(=O)N2CCN(c3ccc(Cl)cc3)CC2)c1C(=O)N1CCCC1	.	.	.	.	-16%	7%
O=C(CSc1ccc(F)cc1)NCCSc1ccccc1	3	-8%	12%	-12%	29%	3%
CCc1cc(=O)oc2c(C)c(OCC(=O)NCC3CCC(C(=O)O)CC3)ccc12 (stereo not given)	2	.	.	.	-20%	14%
O=C(Nc1sc2c(c1C(=O)O)CCCC2)c1cccc(Cl)c1	-17	.	.	.	-16%	-8%
CC(C)N(Cc1cc2ccccc2[nH]c1=O)C(=O)c1ccco1	-2	-4%	5%	5%	50µM*	50µM*
Cc1cc(S(=O)(=O)Nc2ccc(C(=O)N3CCN(c4ccccc4O)CC3)cc2)ccc1F	-1	.	.	.	7%	13%
CCn1c(SCC(=O)Nc2cccc(C)c2)nc2c(c1=O)SC(C)C2 (stereo not given)	11	5%	7%	0%	50µM*	12%
Nc1ccccc1SCC(=O)Nc1ccc2c(c1)OCCO2	0	.	.	.	28µM*	-31%
SMILES	Coupling enz	Tau fibril ThT	Tau FP inhib	Tau fluor cs	G9a inh	Sfp PPTase inh
COCCSc1ccccc1C(=O)NCCc1ccccc1	0	-3%	-6%	-2%	18µM*	56µM*
COc1ccc(-c2nnc(NC(=O)c3ccc([N+](=O)[O-])o3)o2)c(OC)c1	5	.	.	.	22µM*	-11%
COc1c(O)c(O)c2oc(-c3ccccc3)cc(=O)c2c1OC	3	?	-3%	?	-7%[12.7 µM]	3.2µM*
COc1cccc(-n2c(COc3ccc(C)cc3)nnc2SCC(N)=O)c1	1	-8%	0%	-2%	?	-2%
CCOC(=O)C1CCN(Cc2ccc(O)c3ncccc23)CC1	-8	?	-4%	-30%	4µM*	11%
COc1ccc(-c2[nH]c(-c3ccccc3)nc2SCC(=O)Nc2ccc3c(c2)OCCO3)cc1	.	?	?	8.9µM*[quencher]	?	.
CCc1ccc(NC(=O)CS(=O)CC(=O)Nc2ccc(-n3cnnn3)c(C)c2)cc1 (stereo not given)	7	.	.	.	?	-6%
COc1ccc(N(C)S(=O)(=O)c2ccc(Cl)c(C(=O)NNC(=O)c3ccccc3O)c2)cc1	.	.	.	.	-2%	.
COc1ccc(C(=O)N2CCN(C3CCC(c4ccccc4)CC3)CC2)cc1OC (stereo not given)	1	-4%	-9%	4%	3.2µM*	-26%
O=C(/C=C/NNC(=O)c1ccccc1)c1ccc(Br)cc1	-1	25µM*	1%	?	-41%	5%
CC(=O)OC[C@@]12C(=O)[C@@H](O)[C@@H](C)[C@]3(C[C@@H](c4ccoc4)O[C@@H]3OC(C)=O)[C@H]1CCC[C@]21CO1	0	-13%	-2%	-12%	.	-15%
COc1ccc(/C=C/C(=O)Nc2ccc(-n3nncc3-c3ccccc3)cc2)cc1OC	0	5%	?	?	45µM*	-3%
O=C(NCCN1CCOCC1)C1(C(F)(F)F)C/C(=C/CCO)CCCO1 (stereo not given)	-2	.	.	.	.	6%
Cc1c(NC(=O)c2csc3c2CCCC3)c(=O)n(-c2ccccc2)n1C	1	.	.	.	-13%[59 µM]	16%
CCOC(=O)c1ccc(NC(=O)CN(Cc2ccc(C)cc2)S(=O)(=O)c2ccc(C)cc2)cc1	.	0%	-15%	?	15%[59 µM]	.
Nc1ncc(S(=O)(=O)Nc2ccc(F)cc2F)cn1	.	-10%	-3%	-11%	-3%[59 µM]	.
COC(=O)CCCCC1SCC2NC(=O)NC21O (stereo not given)	2	-11%	5%	-9%	8.9µM*	20%
COC(=O)C/C=C\[C@@H](C)[C@@H](/C=N\O[C@@H](C)c1cn([C@H]2COC[C@H]2O)nn1)NS(=O)(=O)c1ccc(C)cc1	-1	-3%[11.5 µM]	4%[11.6 µM]	2%[11.6 µM]	.	-7%
CCN(c1ccccc1)S(=O)(=O)c1c(-c2ccc(C)cc2)csc1C(=O)OC	.	-13%	1%	-22%	33%[59 µM]	.
Cc1cc(N/N=C/c2ccc3c(c2)OCO3)nc2ccccc12	-5	.	3%	-72%	?	20µM*
CCN(CC)c1ccc(C=Nc2cc(C)cc(C)c2)c(O)c1	2	1%	8%	2%	8.9µM*	-2%
